In ChEMBL document CHEMBL2218924, “A broad activity screen in support of a chemogenomic map for kinase signalling research and drug discovery” (Biochem J, 2013) one finds residual activity data, which are given here for four compounds.

Experiment [1] deals with T1, Serine/threonine-protein kinase 17A (Homo sapiens) (UniProt Q9UEE5).
T1 sequence (whole entry): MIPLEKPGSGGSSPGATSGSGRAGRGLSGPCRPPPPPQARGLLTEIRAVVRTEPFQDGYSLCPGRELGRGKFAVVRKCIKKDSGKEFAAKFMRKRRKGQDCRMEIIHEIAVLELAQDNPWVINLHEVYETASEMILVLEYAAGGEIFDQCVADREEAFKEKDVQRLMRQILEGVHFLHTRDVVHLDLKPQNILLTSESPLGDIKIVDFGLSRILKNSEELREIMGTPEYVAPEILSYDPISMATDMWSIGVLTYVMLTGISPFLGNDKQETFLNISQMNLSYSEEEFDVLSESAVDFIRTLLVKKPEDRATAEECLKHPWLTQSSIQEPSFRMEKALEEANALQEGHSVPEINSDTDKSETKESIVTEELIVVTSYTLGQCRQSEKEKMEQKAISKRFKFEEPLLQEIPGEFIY
Particulars: at 10 µM.

Experiment [2] addresses T2, Ephrin type-A receptor 1 (Homo sapiens) (UniProt P21709).
T2 sequence (whole entry): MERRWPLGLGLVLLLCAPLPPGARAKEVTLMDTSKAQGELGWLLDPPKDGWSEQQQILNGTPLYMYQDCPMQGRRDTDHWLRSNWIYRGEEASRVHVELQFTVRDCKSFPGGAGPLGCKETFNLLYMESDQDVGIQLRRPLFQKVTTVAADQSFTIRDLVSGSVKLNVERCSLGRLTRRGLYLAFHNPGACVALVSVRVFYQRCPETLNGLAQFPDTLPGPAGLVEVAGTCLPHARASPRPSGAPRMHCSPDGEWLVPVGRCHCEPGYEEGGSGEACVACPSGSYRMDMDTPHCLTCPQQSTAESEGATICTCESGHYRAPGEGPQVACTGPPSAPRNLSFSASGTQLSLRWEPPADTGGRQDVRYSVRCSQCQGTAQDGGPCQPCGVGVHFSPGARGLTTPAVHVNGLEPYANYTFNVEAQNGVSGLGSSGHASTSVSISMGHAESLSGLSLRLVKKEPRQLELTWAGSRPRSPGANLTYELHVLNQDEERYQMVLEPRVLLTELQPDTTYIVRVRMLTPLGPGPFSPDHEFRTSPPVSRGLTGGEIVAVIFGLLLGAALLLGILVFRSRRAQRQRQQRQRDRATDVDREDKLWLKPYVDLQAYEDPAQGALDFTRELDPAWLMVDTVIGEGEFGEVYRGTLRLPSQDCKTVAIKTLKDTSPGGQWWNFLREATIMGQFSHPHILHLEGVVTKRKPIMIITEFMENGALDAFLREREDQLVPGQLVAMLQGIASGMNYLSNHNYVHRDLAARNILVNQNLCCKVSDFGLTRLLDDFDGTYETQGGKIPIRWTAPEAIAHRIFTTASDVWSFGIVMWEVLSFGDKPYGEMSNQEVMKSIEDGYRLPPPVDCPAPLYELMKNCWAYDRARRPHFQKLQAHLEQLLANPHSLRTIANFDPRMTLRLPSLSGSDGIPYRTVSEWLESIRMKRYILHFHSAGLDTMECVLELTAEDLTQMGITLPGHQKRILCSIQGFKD
Particulars: at 1 µM.

Experiment [3] addresses T2, Ephrin type-A receptor 1 (Homo sapiens). Particulars: at 10 µM.
Experiment [4] has as its target Ephrin type-A receptor 2 (Homo sapiens) (UniProt P29317). Particulars: at 10 µM.
Experiment [5] addresses Ephrin type-A receptor 7 (Homo sapiens) (UniProt Q15375). Particulars: at 1 µM.
Experiment [6] shares this target. To be noted: at 10 µM.
Experiment [7] deals with T3, Ephrin type-B receptor 1 (Homo sapiens) (UniProt P54762).
T3 sequence (whole entry): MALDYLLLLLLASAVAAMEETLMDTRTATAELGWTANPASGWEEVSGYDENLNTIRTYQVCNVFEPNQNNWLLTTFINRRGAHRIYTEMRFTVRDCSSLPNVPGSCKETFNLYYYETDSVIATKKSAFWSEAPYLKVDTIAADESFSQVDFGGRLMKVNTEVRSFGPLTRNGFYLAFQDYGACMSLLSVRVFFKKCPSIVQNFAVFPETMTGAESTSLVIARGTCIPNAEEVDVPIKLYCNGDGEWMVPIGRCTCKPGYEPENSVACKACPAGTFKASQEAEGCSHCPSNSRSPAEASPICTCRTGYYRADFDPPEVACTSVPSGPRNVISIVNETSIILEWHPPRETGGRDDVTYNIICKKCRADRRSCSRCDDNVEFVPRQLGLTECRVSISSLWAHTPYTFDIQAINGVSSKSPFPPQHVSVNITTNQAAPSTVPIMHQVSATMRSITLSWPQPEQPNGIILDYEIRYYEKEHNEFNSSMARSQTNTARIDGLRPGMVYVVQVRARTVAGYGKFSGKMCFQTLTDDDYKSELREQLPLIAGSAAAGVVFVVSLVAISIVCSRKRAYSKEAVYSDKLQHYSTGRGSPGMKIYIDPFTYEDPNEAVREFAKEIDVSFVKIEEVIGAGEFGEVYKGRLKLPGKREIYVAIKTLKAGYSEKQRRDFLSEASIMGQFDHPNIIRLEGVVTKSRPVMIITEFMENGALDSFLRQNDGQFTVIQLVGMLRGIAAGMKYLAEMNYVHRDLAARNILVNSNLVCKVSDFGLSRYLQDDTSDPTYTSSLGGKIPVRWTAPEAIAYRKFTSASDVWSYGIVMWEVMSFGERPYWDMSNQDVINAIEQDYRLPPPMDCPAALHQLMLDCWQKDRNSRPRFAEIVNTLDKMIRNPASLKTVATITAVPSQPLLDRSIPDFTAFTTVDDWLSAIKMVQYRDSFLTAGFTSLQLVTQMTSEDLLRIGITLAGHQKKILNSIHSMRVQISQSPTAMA
To be noted: at 1 µM.

The target in experiment [8] is T4, Ephrin type-A receptor 3 (Homo sapiens) (UniProt P29320).
T4 sequence (whole entry): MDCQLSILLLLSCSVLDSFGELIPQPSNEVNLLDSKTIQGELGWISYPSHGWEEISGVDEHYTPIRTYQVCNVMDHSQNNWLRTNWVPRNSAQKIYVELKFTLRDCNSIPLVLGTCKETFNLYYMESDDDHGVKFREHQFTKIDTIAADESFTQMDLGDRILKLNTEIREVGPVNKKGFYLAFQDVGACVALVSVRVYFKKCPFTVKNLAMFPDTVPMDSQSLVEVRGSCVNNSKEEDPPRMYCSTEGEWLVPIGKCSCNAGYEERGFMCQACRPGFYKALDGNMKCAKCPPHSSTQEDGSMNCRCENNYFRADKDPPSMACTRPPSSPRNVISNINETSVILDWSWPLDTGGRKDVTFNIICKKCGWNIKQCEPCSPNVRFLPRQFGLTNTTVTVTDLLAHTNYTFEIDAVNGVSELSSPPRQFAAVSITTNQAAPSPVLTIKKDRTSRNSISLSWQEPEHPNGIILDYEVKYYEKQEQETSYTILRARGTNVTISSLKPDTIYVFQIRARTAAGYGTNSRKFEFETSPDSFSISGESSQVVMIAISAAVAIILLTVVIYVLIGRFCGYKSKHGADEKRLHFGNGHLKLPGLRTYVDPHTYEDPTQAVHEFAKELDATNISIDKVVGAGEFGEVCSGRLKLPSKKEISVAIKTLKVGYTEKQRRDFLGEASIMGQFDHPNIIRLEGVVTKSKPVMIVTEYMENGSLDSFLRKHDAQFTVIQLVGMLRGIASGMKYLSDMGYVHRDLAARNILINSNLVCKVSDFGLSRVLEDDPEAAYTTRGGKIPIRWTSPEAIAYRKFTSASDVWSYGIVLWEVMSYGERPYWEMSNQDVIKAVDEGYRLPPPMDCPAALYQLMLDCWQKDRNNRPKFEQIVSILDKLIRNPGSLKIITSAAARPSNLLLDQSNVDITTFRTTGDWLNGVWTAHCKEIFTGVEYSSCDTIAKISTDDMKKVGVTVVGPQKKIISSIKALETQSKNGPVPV
To be noted: at 10 µM.

Experiment [9] addresses T4, Ephrin type-A receptor 3 (Homo sapiens). Particulars: at 1 µM.
For experiment [10], the target named is Ephrin type-A receptor 5 (Homo sapiens) (UniProt P54756). To be noted: at 1 µM.
Experiment [11] shares this target. To be noted: at 10 µM.
Experiment [12] addresses T5, Ephrin type-A receptor 8 (Homo sapiens) (UniProt P29322).
T5 sequence (whole entry): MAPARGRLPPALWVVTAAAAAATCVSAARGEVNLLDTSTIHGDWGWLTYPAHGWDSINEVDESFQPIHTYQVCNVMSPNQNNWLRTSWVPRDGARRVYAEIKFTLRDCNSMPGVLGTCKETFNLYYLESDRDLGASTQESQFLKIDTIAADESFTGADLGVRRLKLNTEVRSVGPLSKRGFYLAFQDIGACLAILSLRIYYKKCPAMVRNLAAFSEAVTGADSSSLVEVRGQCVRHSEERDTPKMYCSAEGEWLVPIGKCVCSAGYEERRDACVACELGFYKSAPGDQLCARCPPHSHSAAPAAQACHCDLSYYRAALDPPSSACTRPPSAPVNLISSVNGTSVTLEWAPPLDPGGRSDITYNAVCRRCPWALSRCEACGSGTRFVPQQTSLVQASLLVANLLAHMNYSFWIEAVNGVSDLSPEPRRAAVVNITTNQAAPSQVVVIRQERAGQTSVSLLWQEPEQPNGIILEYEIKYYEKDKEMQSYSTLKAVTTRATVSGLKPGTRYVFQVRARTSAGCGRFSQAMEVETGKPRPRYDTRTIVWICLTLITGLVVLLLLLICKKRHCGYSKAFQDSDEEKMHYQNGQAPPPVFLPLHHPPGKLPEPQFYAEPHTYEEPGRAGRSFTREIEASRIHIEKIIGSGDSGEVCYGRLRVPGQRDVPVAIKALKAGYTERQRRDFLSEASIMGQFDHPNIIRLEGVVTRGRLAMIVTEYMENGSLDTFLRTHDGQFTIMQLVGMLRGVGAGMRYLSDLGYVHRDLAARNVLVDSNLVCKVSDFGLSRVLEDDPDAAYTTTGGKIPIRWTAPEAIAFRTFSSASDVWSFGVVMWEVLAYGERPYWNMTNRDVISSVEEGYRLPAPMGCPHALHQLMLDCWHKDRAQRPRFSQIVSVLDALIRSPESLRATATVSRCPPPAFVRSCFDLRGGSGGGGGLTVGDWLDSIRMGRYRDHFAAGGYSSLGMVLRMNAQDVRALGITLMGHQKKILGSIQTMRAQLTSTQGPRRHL
Particulars: at 1 µM.

Experiment [13] concerns the target T5, Ephrin type-A receptor 8 (Homo sapiens). Particulars: at 10 µM.
Experiment [14] concerns the target T6, Dual specificity tyrosine-phosphorylation-regulated kinase 2 (Homo sapiens) (UniProt Q92630).
T6 sequence (whole entry): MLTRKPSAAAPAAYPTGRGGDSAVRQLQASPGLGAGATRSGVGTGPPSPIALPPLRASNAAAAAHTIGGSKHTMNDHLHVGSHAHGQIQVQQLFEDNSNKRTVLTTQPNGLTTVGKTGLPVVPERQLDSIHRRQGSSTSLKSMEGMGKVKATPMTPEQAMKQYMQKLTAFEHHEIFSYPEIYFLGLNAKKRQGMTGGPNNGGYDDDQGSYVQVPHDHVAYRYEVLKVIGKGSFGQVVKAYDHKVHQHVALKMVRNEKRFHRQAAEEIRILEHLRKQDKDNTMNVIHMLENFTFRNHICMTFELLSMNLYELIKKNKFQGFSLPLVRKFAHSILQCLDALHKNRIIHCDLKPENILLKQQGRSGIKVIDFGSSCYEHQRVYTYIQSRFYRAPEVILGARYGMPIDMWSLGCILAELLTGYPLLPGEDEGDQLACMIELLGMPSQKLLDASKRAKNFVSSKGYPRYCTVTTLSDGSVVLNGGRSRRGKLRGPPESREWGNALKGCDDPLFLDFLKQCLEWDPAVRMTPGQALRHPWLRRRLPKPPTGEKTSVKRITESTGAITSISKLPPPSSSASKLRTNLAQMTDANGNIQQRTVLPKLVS
Particulars: at 10 µM.

Experiment [15] addresses Ephrin type-A receptor 4 (Homo sapiens) (UniProt P54764). To be noted: at 1 µM.
For experiment [16] the target is unchanged. To be noted: at 10 µM.

Ephrin type-A receptor 7 (Homo sapiens), sequence (Q15375 28-998 limits assumed): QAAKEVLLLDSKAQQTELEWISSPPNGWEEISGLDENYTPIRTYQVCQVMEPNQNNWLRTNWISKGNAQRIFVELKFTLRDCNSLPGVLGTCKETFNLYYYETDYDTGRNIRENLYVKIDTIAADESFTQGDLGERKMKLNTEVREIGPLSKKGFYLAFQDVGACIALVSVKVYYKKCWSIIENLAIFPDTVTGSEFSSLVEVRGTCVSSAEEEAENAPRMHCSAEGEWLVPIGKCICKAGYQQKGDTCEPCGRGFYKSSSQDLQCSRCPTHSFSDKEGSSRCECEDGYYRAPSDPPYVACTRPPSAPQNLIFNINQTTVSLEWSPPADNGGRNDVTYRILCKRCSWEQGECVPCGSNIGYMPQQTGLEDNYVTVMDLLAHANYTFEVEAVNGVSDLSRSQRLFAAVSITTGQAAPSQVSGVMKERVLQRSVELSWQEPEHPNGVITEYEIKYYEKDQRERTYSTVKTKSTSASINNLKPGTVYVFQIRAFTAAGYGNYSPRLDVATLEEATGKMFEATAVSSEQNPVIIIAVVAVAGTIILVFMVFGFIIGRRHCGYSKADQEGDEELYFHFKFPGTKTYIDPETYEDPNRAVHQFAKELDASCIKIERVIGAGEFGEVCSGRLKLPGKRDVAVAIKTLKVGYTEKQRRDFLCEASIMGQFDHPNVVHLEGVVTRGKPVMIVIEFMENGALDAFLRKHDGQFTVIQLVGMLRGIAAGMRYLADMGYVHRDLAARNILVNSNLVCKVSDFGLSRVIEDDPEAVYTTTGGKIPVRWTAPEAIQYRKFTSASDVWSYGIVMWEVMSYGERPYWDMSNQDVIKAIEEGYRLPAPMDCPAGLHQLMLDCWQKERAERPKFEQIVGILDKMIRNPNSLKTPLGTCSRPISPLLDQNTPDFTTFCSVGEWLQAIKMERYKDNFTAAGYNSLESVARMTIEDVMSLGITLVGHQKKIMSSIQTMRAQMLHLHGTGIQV
Ephrin type-A receptor 5 (Homo sapiens), sequence (P54756 whole entry): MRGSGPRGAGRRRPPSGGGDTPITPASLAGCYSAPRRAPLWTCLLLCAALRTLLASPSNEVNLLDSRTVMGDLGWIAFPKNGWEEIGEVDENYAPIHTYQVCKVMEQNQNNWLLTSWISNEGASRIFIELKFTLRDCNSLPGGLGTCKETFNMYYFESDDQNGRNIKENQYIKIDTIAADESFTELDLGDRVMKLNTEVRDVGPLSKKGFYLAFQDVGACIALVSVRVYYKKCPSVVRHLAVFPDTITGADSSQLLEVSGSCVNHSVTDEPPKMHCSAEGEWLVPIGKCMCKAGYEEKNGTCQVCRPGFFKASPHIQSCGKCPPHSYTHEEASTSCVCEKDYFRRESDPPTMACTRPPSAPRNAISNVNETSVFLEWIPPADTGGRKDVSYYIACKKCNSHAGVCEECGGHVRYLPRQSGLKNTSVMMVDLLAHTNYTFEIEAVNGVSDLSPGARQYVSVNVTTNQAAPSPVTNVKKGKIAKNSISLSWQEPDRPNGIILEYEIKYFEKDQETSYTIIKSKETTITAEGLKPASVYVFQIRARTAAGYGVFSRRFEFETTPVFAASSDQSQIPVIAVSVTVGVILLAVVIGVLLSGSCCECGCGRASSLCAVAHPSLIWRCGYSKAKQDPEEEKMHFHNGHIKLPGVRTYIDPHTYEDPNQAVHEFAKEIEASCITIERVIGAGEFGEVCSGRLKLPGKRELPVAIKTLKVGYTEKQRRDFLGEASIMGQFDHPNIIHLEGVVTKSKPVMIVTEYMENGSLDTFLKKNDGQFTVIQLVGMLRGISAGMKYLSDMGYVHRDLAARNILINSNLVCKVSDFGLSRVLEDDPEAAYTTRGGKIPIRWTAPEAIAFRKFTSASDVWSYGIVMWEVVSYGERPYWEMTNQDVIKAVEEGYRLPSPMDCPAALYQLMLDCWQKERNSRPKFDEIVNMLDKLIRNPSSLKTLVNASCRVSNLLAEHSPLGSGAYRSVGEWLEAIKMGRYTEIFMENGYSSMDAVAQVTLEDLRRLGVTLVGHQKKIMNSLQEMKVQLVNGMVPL
Ephrin type-A receptor 4 (Homo sapiens), sequence (P54764 whole entry): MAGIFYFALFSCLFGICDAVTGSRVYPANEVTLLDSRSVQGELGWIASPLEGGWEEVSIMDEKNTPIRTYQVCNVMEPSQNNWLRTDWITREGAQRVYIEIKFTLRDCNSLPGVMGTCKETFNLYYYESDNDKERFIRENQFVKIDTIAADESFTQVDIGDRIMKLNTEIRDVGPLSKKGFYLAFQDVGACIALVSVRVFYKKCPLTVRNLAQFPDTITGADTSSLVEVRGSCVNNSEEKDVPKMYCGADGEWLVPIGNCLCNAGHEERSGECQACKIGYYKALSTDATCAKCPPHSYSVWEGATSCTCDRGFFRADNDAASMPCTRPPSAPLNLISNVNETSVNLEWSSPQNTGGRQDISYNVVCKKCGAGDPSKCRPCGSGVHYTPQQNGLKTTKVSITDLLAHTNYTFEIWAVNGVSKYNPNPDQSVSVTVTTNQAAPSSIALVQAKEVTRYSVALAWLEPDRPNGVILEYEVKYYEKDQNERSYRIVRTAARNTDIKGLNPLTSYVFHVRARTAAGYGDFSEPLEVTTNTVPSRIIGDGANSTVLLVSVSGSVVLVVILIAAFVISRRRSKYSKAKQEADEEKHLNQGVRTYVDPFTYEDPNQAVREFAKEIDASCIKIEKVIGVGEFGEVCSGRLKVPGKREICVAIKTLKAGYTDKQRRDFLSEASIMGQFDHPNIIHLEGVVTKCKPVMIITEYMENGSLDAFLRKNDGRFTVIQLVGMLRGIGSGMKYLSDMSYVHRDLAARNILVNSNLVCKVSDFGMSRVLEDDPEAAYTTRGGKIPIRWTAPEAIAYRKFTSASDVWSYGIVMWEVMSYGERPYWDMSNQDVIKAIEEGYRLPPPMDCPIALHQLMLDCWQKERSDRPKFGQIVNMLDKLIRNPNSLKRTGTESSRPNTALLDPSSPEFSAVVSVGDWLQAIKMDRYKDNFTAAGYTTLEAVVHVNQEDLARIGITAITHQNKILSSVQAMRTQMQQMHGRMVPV
Ephrin type-A receptor 2 (Homo sapiens), sequence (P29317 whole entry): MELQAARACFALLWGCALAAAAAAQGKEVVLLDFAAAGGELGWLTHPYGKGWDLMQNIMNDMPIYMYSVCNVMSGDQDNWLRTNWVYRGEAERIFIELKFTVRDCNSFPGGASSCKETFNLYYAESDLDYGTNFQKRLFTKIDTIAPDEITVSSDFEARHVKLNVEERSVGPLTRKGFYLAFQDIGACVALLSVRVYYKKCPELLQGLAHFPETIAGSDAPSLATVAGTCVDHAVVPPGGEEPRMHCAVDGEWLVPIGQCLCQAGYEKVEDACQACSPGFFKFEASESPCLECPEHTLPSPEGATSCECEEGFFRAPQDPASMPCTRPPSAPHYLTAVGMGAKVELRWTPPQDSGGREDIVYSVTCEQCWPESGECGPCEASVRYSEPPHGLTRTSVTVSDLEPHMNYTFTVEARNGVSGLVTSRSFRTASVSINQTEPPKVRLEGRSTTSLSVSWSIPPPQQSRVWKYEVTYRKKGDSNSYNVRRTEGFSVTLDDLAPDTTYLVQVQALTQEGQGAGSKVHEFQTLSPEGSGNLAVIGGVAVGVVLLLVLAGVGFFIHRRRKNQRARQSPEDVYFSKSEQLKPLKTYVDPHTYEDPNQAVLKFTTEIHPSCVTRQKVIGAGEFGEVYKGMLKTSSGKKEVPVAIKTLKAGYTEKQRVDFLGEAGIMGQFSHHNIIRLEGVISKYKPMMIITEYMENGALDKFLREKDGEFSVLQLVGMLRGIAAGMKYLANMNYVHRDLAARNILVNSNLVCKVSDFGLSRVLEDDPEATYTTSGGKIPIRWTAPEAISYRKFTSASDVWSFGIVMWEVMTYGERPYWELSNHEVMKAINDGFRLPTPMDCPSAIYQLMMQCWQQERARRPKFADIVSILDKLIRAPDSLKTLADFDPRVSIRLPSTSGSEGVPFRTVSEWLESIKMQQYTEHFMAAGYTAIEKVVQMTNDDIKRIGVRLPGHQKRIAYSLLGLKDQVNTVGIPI

The term residual activity denotes the signal under treatment as a percentage of the control signal. Take `O=C1NC(=O)C(c2c[nH]c3ccccc23)=C1c1c[nH]c2ccccc12`: the residual activity was found to be 25% in experiment [1]; 77% in experiment [2]; 22% in [3]; 50% in experiment [4]; 99% in experiment [5]; 67% in experiment [6]. The residual activity in experiment [7] came out at 83%.

For the compound `CCOC(=O)c1c(C)[nH]c(/C=C2\C(=O)Nc3ccccc32)c1C`, the residual activity in experiment [1] is 75%; in [2], 83%; in experiment [3] it was 118%; in experiment [8] it was 99%; in [5], 97%; in experiment [6], 93%. The residual activity in experiment [7] worked out at 97%.

Consider `COc1cc2c(cc1OC)-c1n[nH]c(Nc3cccc(F)c3)c1C2`, for which the residual activity in [1] is 53%; in experiment [3] it was 34%; in experiment [9], 83%; in experiment [8], 42%; in [10], 103%; in experiment [11], 43%. Also, the residual activity in experiment [6] worked out at 64%; in experiment [12] it was 69%; in experiment [13], 26%; in experiment [7] it was 83%.

In the case of `CCCC(=O)Oc1ccc2[nH]c(C(=O)c3cc4ccccc4[nH]3)cc2c1`, the residual activity in [14] was 102%; in [2] it was 88%; in experiment [3], 94%; in experiment [9], 107%; in [8], 105%; in experiment [15], 105%. Moreover, the residual activity stood at 91% in experiment [16]; 107% in experiment [10]; 99% in experiment [11]; 96% in experiment [5]; 86% in experiment [6]; 92% in [12]. For the same compound, the residual activity in experiment [13] was 98%; in experiment [7] it was 82%.
